Source: PubChem BioAssay AID1347426 (Functional Genomics Laboratory (NCATS/FGL), 2020)
Out of some 31,000 sequences screened, about 1,400 (4.5%) were called active. The sample as a whole holds a higher share of actives than the screen did. Values without a mark were called inactive.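 The calls were made as follows: active = median seed-adjusted z-score above 1 or below -1; inactive = the rest.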

experiment: Novel Modifiers of Survival Motor Neuron (SMN) Protein: Gene Identification via Genome-wide siRNA Screen; details: HEK293T SMN2-luciferase reporter, siRNA knockdown, 72 h; actives lie on both sides;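 also: luminescence tracks full-length SMN protein made from the SMN2 reporter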
Outline: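 Steps: spot 1 pmol siRNA, add Lipofectamine RNAiMax in serum-free DMEM, seed HEK293T SMN2–luciferase reporter cells; incubate 72 h at 37 °C; add ONE-Glo; normalize luminescence to control siRNA, log10, MAD. Candidates: |MAD| > 1.0.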

**Q.** For CAACUAGUGGAGAAGAUCATT against FAM63B, which median seed-adjusted z-score is on record?
**A.** 0.111

**Q.** Which median seed-adjusted z-score does the source give for UGACCCAGAUUAUCGCCGATT against POLR2I here?
**A.** -3.27 (active)

**Q.** For GAAGCUCUACUCACAGUUUTT against GSTM2, which median seed-adjusted z-score is on record?
**A.** -0.464

**Q.** For GGUUAUGUAGUAACGAGUUTT against ALS2, which median seed-adjusted z-score is on record?
**A.** 0

**Q.** Which median seed-adjusted z-score does the source give for GCUUGCAGUUAAUAUCAUUTT against ODC1 here?
**A.** -1.64 (active)

**Q.** Which median seed-adjusted z-score does the source give for CAUCCGACAUUGAAGUUGATT against B2M here?
**A.** -0.367

**Q.** For UGACGUGCACAGGAAGAAATT against OXCT2, which median seed-adjusted z-score is on record?
**A.** -0.449

**Q.** Which median seed-adjusted z-score does the source give for AGAAGGACGUGUCCAAGGATT against FOXC2 here?
**A.** -0.792

**Q.** With GGAGCAGUCACUUACAGAATT against PINK1 as the sequence, how does the median seed-adjusted z-score read?
**A.** 0.192

**Q.** For GUCCUGUCUUGAUUAAAUUTT against CHST7, which median seed-adjusted z-score is on record?
**A.** 0

**Q.** For GGACCGGCCUUUUCGAAAATT against SNRNP35, which median seed-adjusted z-score is on record?
**A.** 0.172

**Q.** Which median seed-adjusted z-score does the source give for CCAGAAAACUUGCGAAACATT against RFX4 here?
**A.** -0.0226

**Q.** With GAACAAUCAUUGCAUCGGATT against CPB2 as the sequence, how does the median seed-adjusted z-score read?
**A.** -0.62

**Q.** Which median seed-adjusted z-score does the source give for GGACUUGGAUUAUGAACUATT against COL6A3 here?
**A.** 0.341

**Q.** With GCAAUAGUCCCAAAAGCAATT against CD6 as the sequence, how does the median seed-adjusted z-score read?
**A.** -0.33

**Q.** Which median seed-adjusted z-score does the source give for GGAACAGGAUGAAUAUGCATT against HADHB here?
**A.** -0.188

**Q.** Which median seed-adjusted z-score does the source give for CCUUCAUCCGUAUCAUGGATT against POLD1 here?
**A.** -0.715

**Q.** For GAGAUUUGAUGAGAAGAGATT against MMP3, which median seed-adjusted z-score is on record?
**A.** 0.0592

**Q.** With GCUCUGUACAGGAAACUCUTT against IL2RA as the sequence, how does the median seed-adjusted z-score read?
**A.** 0.587

**Q.** With AGCAGAAGAAGUUCAAAUATT against P2RX1 as the sequence, how does the median seed-adjusted z-score read?
**A.** 0.908

**Q.** With GAAAGAUUGUACCAGUUGATT against CMPK1 as the sequence, how does the median seed-adjusted z-score read?
**A.** -0.363

**Q.** With CAGGUAUUCUGGUCAAUAUTT against ATL3 as the sequence, how does the median seed-adjusted z-score read?
**A.** 0.201

**Q.** For GACUACGCCUUGAAGCUAATT against TAF6, which median seed-adjusted z-score is on record?
**A.** -1.36 (active)

**Q.** Which median seed-adjusted z-score does the source give for CAAACAUCCAUAUCUAUGATT against NMT1 here?
**A.** 0.18

**Q.** For CAUCCAUGGUUAAGUCAUATT against PTK6, which median seed-adjusted z-score is on record?
**A.** -0.295

**Q.** With CUCUGAGUAUGUGACCGAATT against XPNPEP1 as the sequence, how does the median seed-adjusted z-score read?
**A.** -1.5 (active)

**Q.** Which median seed-adjusted z-score does the source give for CUUCAAGAAUAAGUACGAATT against KRT7 here?
**A.** 0

**Q.** For CCUCAGAGCUCAAUCAUCUTT against CD5, which median seed-adjusted z-score is on record?
**A.** 0.0416

**Q.** Which median seed-adjusted z-score does the source give for GGAAGAAACCAUUACAAUATT against SNAPC3 here?
**A.** -1.72 (active)

**Q.** Which median seed-adjusted z-score does the source give for GUAUACUCCAGAACAAGUATT against ALDOB here?
**A.** -1.34 (active)

**Q.** For GCUUUGGAAGAAUACGUUATT against NR2F2, which median seed-adjusted z-score is on record?
**A.** 0.129

**Q.** Which median seed-adjusted z-score does the source give for GAGAGUAAAUAUGCGAAUATT against ATP8B1 here?
**A.** 0.357

**Q.** For GGGCUUUAAAUAUGAGAUUTT against GRID1, which median seed-adjusted z-score is on record?
**A.** 0.66

**Q.** Which median seed-adjusted z-score does the source give for CUACUUUCGAGACUACUUUTT against DGAT2 here?
**A.** 0.195

**Q.** Which median seed-adjusted z-score does the source give for CCGGCUUCCUCAUUACCUUTT against SLC2A14 here?
**A.** -1.09 (active)

**Q.** Which median seed-adjusted z-score does the source give for CGAGCAUUCUCUCUUGAAATT against MED24 here?
**A.** -2.3 (active)

**Q.** With UGCUCAGCAGUACAACGUATT against SYN1 as the sequence, how does the median seed-adjusted z-score read?
**A.** -0.458

**Q.** For GGAAUGGUUUAAAAUAGAATT against NUDT3, which median seed-adjusted z-score is on record?
**A.** 0.674

**Q.** For GAGUGUAACUGCAACCAGATT against NTNG2, which median seed-adjusted z-score is on record?
**A.** 0.403

**Q.** With CCAUCACCCGUGAAGAGAATT against CRYAB as the sequence, how does the median seed-adjusted z-score read?
**A.** 0.354

**Q.** Which median seed-adjusted z-score does the source give for CAGUGUUCGUUCAACCCUATT against ZNF665 here?
**A.** 1.13 (active)

**Q.** With GCUCUGUGCUCUCUAGUGATT against LEFTY1 as the sequence, how does the median seed-adjusted z-score read?
**A.** 0.383

**Q.** Which median seed-adjusted z-score does the source give for GGAGAGCUGUGAAAAGUCATT against CCR8 here?
**A.** -0.206

**Q.** Which median seed-adjusted z-score does the source give for GAAAGACGAGCUUUACCUATT against GSK3A here?
**A.** 0.248

**Q.** For GAAUAUGAAACAUUCGAUATT against GLRX3, which median seed-adjusted z-score is on record?
**A.** 0.0784

**Q.** For GAAAUUCCACUGUAUCUAATT against COX7A2, which median seed-adjusted z-score is on record?
**A.** -0.0808

**Q.** With AGACCUAGCAUGGACCAGATT against GUCY2E as the sequence, how does the median seed-adjusted z-score read?
**A.** 0.61

**Q.** For GGAUCUACGUGUACGUCAATT against LPAR3, which median seed-adjusted z-score is on record?
**A.** -0.3

**Q.** For CAUUCAUCAUCCACCCAGATT against MUPCDH, which median seed-adjusted z-score is on record?
**A.** -0.329

**Q.** For CCACAUUUGUGACGCAAAATT against TPSAB1, which median seed-adjusted z-score is on record?
**A.** 0.197

**Q.** With CGGAAGGUAGUAAACCUUUTT against AMY1A as the sequence, how does the median seed-adjusted z-score read?
**A.** 0.272

**Q.** With CAUGGAAGAUCUGACCAUATT against MEOX2 as the sequence, how does the median seed-adjusted z-score read?
**A.** 1.36 (active)

**Q.** With AGUUGUAAAUUUACAAAGATT against UNC119 as the sequence, how does the median seed-adjusted z-score read?
**A.** 0.171

**Q.** For GCCUUAUGUAUGCACAGAATT against HKR1, which median seed-adjusted z-score is on record?
**A.** -0.358

**Q.** For GCAUUUGGAUGGAUCAUGUTT against CD163, which median seed-adjusted z-score is on record?
**A.** 0.021
